# Source: PubChem BioAssay (NCATS)
# Where “and” joins values, the source holds several entries; their conditions need not be identical. Equal entries are not always repeated. Results filed as inconclusive are left out. Where a call stands in place of a potency, no number is given. Unmarked numbers belong to inactive results. Calls of active or inactive are those of the source. The call rests on the fitted dose curve; in most records, active means well fitted curve in the direction sought with a large enough effect; inconclusive means small, poorly fitted or top-dose-only effect, or another doubt; inactive means no such curve, though single readings can be large; an effect the other way counts as inactive or inconclusive.
# What was measured:
# [1] = biological target: Cellular tumor antigen p53 (Homo sapiens) (UniProt P04637); assay: Primary qHTS for small molecule compounds that upregulate eGFP-tagged delta133p53alpha (in N-terminal) cells. (AID 2060322); conditions: NCI-H358 eGFP-delta133p53alpha fluorescence, 24 h; activation: active compounds read high; further: series mostly up to about 56 µM; nearly all actives have a fitted effect of over 75% in size
# Cellular tumor antigen p53 (Homo sapiens), sequence (P04637 whole entry, looked up): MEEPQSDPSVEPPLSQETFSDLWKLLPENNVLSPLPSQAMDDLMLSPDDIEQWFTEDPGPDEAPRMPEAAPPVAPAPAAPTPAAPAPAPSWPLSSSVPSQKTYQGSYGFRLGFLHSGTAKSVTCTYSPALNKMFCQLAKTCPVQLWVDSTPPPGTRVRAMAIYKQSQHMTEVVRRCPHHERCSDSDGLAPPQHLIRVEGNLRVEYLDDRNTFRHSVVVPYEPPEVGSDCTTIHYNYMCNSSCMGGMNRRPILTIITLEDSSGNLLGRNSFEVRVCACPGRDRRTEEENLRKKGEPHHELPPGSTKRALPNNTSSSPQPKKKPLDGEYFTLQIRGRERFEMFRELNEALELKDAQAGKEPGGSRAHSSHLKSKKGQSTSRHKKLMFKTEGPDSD
# Summary of the method: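 NCI-H358 cells pre-induced 24 h with 10 ng/ml doxycycline to express N-terminal eGFP-delta133p53alpha, then dosed 24 h at 37C without doxycycline; fixed, Hoechst-stained, GFP intensity by laser scanning cytometry, normalized to DMSO (0%) and 57.5 uM 5-azacytidine (100%).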
# [2] = BET inhibitor-based combinations targeting novel dependencies in MECOM-rearranged (r) AML: OCI-AML3 cell line (AID 2202232); conditions: Potency: OCI-AML3 viability; further: nearly all actives have a fitted effect of over 35% in size; further: potency means the concentration at half of the fitted maximal effect
# Summary of the method: (§1)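 A 48 hr incubation preceded viability reading by CellTiter-Glo, with 15 min room-temperature development. Dose series had 11 points; normalization used DMSO and empty wells; AUC was computed and mean-centered per line as Z-AUC.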
# [3] = BET inhibitor-based combinations targeting novel dependencies in MECOM-rearranged (r) AML: MV-4-11 cell line (AID 2202233); further: nearly all actives have a fitted effect of over 45% in size; further: potency means the concentration at half of the fitted maximal effect
# Summary of the method: (§2)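 Each compound is tested in an 11-point concentration series against 500 seeded cells/well for 48 hr. The luminescent viability signal is normalized to DMSO and blank wells, then reduced to AUC and a cell-line-centred Z-AUC.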
# [4] = BET inhibitor-based combinations targeting novel dependencies in MECOM-rearranged (r) AML: HNT-34 cell line (AID 2202234); further: nearly all actives have a fitted effect of over 35% in size; further: potency means the concentration at half of the fitted maximal effect
# Summary of the method: as §2
# [5] = BET inhibitor-based combinations targeting novel dependencies in MECOM-rearranged (r) AML: AML-191 cell line (AID 2202236; further: nearly all actives have a fitted effect of over 35% in size; further: potency means the concentration at half of the fitted maximal effect)
# Summary of the method: as §1
# [6] = BET inhibitor-based combinations targeting novel dependencies in MECOM-rearranged (r) AML: AML-194 cell line (AID 2202237; further: nearly all actives have a fitted effect of over 40% in size; further: potency means the concentration at half of the fitted maximal effect)
# Summary of the method: as §1
# [7] = BET inhibitor-based combinations targeting novel dependencies in MECOM-rearranged (r) AML: UCSD-AML1 cell line (AID 2202235); further: nearly all actives have a fitted effect of over 40% in size; further: potency means the concentration at half of the fitted maximal effect
# Summary of the method: as §2
SMILES,activation [1],Potency [2],Potency [3],Potency [4],Potency [5],Potency [6],Potency [7]
C[C@H]1COc2c(N3CCN(C)CC3)c(F)cc3c(=O)c(C(=O)O)cn1c23,-12.8%,inactive,inactive,inactive,inactive,inactive,
O=C1CCCC(=O)C1C(=O)c1ccc(C(F)(F)F)cc1[N+](=O)[O-],24.5%,inactive,inactive,inactive,inactive,inactive,inactive
OC[C@H]1OC(O)C[C@@H](O)[C@H]1O (stereo not given in full),27.8%,inactive,inactive,inactive,inactive,inactive,inactive
Nc1ncnc2ccccc12,22.8%,inactive,inactive,inactive,inactive,inactive,inactive
C[C@@H](NCc1cc2ccccc2[nH]1)c1cccc2ccccc12,-11%,14.8 µM (active),18.6 µM (active),10.5 µM (active),13.2 µM (active),8.33 µM (active),
Oc1ccc(C2CCN(c3ccnc4ccccc34)CC2)cc1O,25.9%,13.2 µM (active),9.34 µM (active),,,,inactive
CCCCCCNC(=O)n1cc(F)c(=O)[nH]c1=O,-29.9% and -7.59%,1.86 µM (active),1.66 µM (active),,,,7.42 µM (active)
O=C1CN2Cc3c(ccc(Cl)c3Cl)N=C2N1,-11.4%,inactive,inactive,inactive,inactive,inactive,inactive
CC(Oc1ccc(O)cc1)(P(=O)(O)O)P(=O)(O)O,-17.7%,inactive,inactive,inactive,inactive,inactive,inactive
Cc1ccc(S(=O)(=O)Nc2nc3ccccc3nc2Nc2ccc3nsnc3c2)cc1,6.55%,inactive,inactive,inactive,,,inactive
